# Records with an inconclusive call do not appear. The source made the active and inactive calls. The call rests on the fitted dose curve; in most records, active means well fitted curve in the direction sought with a large enough effect; inconclusive means small, poorly fitted or top-dose-only effect, or another doubt; inactive means no such curve, though single readings can be large; an effect the other way counts as inactive or inconclusive.
# What was measured:
# [1] = Primary qHTS for inhibitors of nuclear receptor binding SET domain protein 2 (NSD2) in an RCH-ACV wild type WT cells (2C) (AID 1645877); further: nearly all actives have a fitted effect of over 70% in size
# [2] = target: Rap guanine nucleotide exchange factor 3 (Homo sapiens) (UniProt O95398); assay: Confirmatory qHTS for antagonist of cAMP-regulated guanine nucleotide exchange factor 3 (EPAC1) (AID 1645880); further: nearly all actives have a fitted effect of over 55% in size
# Sequence of Rap guanine nucleotide exchange factor 3 (Homo sapiens) (O95398 whole entry, looked up): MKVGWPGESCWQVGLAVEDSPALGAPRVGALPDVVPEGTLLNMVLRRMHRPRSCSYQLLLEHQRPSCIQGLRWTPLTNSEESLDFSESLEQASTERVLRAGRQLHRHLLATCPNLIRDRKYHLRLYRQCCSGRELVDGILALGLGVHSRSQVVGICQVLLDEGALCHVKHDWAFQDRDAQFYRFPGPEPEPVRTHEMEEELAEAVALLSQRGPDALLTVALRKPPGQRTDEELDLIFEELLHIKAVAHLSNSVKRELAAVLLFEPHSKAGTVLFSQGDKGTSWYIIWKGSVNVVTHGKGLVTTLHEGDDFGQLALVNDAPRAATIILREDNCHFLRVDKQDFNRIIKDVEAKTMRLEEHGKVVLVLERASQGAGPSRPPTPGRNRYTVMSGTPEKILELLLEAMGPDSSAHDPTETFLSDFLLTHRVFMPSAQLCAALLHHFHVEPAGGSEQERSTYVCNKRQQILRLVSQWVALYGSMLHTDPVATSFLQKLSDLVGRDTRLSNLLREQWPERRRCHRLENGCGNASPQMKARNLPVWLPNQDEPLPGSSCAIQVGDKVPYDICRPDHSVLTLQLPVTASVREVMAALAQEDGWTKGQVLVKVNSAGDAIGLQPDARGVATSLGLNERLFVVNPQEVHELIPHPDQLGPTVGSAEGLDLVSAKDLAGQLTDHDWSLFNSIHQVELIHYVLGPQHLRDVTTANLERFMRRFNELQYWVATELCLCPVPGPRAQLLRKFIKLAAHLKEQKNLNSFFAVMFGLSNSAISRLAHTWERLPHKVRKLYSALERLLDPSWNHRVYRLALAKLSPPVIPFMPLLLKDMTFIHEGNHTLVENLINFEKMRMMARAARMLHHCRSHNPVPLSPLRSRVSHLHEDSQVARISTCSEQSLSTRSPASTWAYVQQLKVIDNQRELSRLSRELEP
# Method in brief: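 Released BODIPY-GDP fluoresces less than Rap1-bound BODIPY-GDP; the signal is followed at 480/540 nm at 5-min intervals over 30 min, after 5 min at room temperature. Reactions contain 100 nM EPAC1, 250 nM RAP1B-BODIPY-GDP and 50 uM GDP; results are normalized to ATA and DMSO.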
# [3] = target: Rap guanine nucleotide exchange factor 4 (Homo sapiens) (UniProt Q8WZA2); assay: Confirmatory qHTS for agonist of cAMP-regulated guanine nucleotide exchange factor 4 (EPAC2) (AID 1645884);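 further: nucleotide exchange releases bodipy-GDP from Rap1 and this lowers its fluorescence; nearly all actives have a fitted effect of over 65% in size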
# Sequence of Rap guanine nucleotide exchange factor 4 (Homo sapiens) (Q8WZA2 whole entry, looked up): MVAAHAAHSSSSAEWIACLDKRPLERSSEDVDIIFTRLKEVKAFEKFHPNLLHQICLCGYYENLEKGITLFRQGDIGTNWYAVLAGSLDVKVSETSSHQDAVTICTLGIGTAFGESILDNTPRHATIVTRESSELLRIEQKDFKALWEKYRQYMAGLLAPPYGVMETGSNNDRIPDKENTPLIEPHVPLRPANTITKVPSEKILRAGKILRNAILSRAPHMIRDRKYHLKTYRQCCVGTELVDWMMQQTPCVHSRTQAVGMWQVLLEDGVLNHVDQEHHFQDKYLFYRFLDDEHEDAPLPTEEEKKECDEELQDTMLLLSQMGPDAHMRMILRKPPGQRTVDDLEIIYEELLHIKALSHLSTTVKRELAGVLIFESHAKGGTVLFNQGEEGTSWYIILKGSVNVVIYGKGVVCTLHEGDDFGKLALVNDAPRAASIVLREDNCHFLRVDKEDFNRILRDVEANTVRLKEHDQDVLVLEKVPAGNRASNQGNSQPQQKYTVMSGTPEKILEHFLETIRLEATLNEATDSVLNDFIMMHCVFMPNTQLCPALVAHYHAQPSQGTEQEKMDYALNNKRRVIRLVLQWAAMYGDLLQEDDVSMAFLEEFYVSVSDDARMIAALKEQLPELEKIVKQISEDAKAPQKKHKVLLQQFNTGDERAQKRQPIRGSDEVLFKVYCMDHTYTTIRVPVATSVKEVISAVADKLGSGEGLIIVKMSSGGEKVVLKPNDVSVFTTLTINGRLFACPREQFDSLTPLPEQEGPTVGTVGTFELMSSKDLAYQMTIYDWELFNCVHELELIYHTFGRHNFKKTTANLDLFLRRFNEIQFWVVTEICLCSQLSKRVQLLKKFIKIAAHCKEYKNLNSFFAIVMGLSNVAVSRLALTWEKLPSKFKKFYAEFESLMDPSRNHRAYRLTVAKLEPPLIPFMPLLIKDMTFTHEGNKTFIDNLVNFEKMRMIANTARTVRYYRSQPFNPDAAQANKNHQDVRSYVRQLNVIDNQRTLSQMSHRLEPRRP
# [4] = target: Rap guanine nucleotide exchange factor 4 (Homo sapiens) (UniProt Q8WZA2); assay: Confirmatory qHTS for antagonist of cAMP-regulated guanine nucleotide exchange factor 4 (EPAC2) (AID 1645885); further: nearly all actives have a fitted effect of over 25% in size
# Potency means the concentration at half of the fitted maximal effect.
smiles,measurement,setting,value
C#C[C@]1(O)CC[C@H]2[C@@H]3CCC4=CC(=O)CC[C@@H]4[C@H]3CC[C@@]21C,Potency,[1],26.6 µM (active)
CCCC(=O)O[C@]1(C(=O)CO)CC[C@H]2[C@@H]3CCC4=CC(=O)CC[C@]4(C)[C@H]3[C@@H](O)C[C@@]21C,Potency,[1],0.0299 µM (active)
Cc1cc(N)c2cc(NC(=O)Nc3ccc4nc(C)cc(N)c4c3)ccc2n1,Potency,[2],25 µM (active)
same,Potency,[3],25.1 µM (active)
same,Potency,[4],35 µM (active)

# From PubChem BioAssay (NCATS)
